PubChem BioAssay (Tox21)
Where “and” joins values, the source holds several entries; their conditions need not be identical. Equal entries are not always repeated. Results filed as inconclusive are left out. Entries that show only a call come without a potency. Some compounds were tested as several samples or in several runs, with calls that do not always agree. Calls of active or inactive are those of the source. Unless noted, the call rests on the fitted dose curve; in most records, active means well fitted curve in the direction sought with a large enough effect in the repeat runs; inconclusive means weak or mixed curves; inactive means no such curve, though single readings can be large; an effect the other way counts as inactive or inconclusive.

Experiments:
[1] = qHTS assay to identify small molecule antagonists of the vitamin D receptor (VDR) signaling pathway - cell viability counter screen (AID 743225); further: nearly all actives have a fitted effect of over 50% in size; further: potency means the concentration at half of the fitted maximal effect
How it was run: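 In this counter screen, VDR-bla HEK 293T cells receive test compound plus 3 nM final calcitriol for 16 h at 37C. Room-temperature steps of 2 h with the beta-lactamase substrate, then 30 min with CellTiter-Glo, precede the luminescence read.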

[2] = qHTS assay to identify small molecule agonists of the endoplasmic reticulum stress response signaling pathway (AID 1159516; active means well fitted activation curve with a large enough effect in the signal ratio in the repeat runs, not every such curve was filed as active; the % refers to the signal ratio)
How it was run: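 CellSensor ESRE-bla HeLa cells, 1,500 per well, plated overnight, then exposed to compounds for 5 hr at 37 C. Beta-lactamase reporter read with LiveBLAzer B/G FRET substrate after 2 hr at room temperature, 405 nm excitation, 460 and 530 nm emission.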

[3] = qHTS assay to identify small molecule antagonists of the retinoid-related orphan receptor gamma (ROR-gamma) signaling pathway - cell viability counter screen (AID 1159520); further: nearly all actives have a fitted effect of over 50% in size; further: potency means the concentration at half of the fitted maximal effect
How it was run: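 Tet-on ROR gamma CHO cells (1,000/well) were plated 4 hr, given compounds in DMSO for 2 hr at 37 C, then induced with 1 uM final doxycycline for 16 hr. Viability was read as ATP by CellTiter-Glo luminescence after 30 min.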

[4] = molecular target: Nuclear receptor ROR-gamma (Homo sapiens) (UniProt P51449); assay: qHTS assay to identify small molecule antagonists of the retinoid-related orphan receptor gamma (ROR-gamma) signaling pathway (AID 1159521; further: nearly all actives have a fitted effect of over 50% in size; further: potency means the concentration at half of the fitted maximal effect)
How it was run: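 Screening format: cell-based luciferase reporter in CHO cells with doxycycline-inducible RORγ. Compound pre-exposure lasts 2 h, doxycycline is 1 uM final, induction runs 16 h at 37 C, and ONE-Glo luminescence is read.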

[5] = qHTS assay to identify small molecule agonists of the AP-1 signaling pathway - cell viability counter screen (AID 1159525; calls by dose curve; further: nearly all actives have a fitted effect of over 55% in size; further: potency means the concentration at half of the fitted maximal effect)
How it was run: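 ME-180 AP-1-bla, 2500 cells/well, Opti-MEM + 0.5% dialyzed FBS; overnight 37 °C; cpd 15-pt titration, 5 h 37 °C; CellTiter-Glo 30 min RT; luminescence read; normalised to TOAB and DMSO controls.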

[6] = qHTS assay to identify small molecule agonists of the AP-1 signaling pathway (AID 1159526; calls by dose curve)
[7] = molecular target: Retinoic acid receptor RXR-alpha (Homo sapiens) (UniProt P19793); assay: qHTS assay to identify small molecule agonists of the RXR signaling pathway (AID 1159527; calls by dose curve; further: nearly all actives have a fitted effect of over 35% in size)
How it was run: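 Fluorescence ratio readout (460 vs 530 nm) from GeneBLAzer RXR-alpha HEK 293T cells after 16 hr compound treatment; cells seeded 5 hr beforehand in low-serum, charcoal-stripped medium.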

[8] = qHTS assay to identify small molecule agonists of the RXR signaling pathway - cell viability counter screen (AID 1159529); further: nearly all actives have a fitted effect of over 50% in size; further: potency means the concentration at half of the fitted maximal effect
How it was run: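 Viability read-out for the RXR-alpha agonist qHTS: luminescent CellTiter-Glo signal after 30 min at RT. HEK 293T bla reporter cells, 2% charcoal-stripped FBS, 16 hr compound incubation; tetraoctyl ammonium bromide as cytotoxic control.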

[9] = qHTS assay to identify small molecule agonists of the endoplasmic reticulum stress response signaling pathway - cell viability counter screen (AID 1159517; calls by dose curve; further: nearly all actives have a fitted effect of over 50% in size; further: potency means the concentration at half of the fitted maximal effect)
How it was run: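 CellTiter-Glo was added to wells already read for beta-lactamase FRET, and luminescence was recorded 30 min later. Cells: ESRE-bla HeLa, 1,500 per well, compound exposure 5 hr at 37 C.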

Retinoic acid receptor RXR-alpha (Homo sapiens), sequence (P19793 whole entry, looked up): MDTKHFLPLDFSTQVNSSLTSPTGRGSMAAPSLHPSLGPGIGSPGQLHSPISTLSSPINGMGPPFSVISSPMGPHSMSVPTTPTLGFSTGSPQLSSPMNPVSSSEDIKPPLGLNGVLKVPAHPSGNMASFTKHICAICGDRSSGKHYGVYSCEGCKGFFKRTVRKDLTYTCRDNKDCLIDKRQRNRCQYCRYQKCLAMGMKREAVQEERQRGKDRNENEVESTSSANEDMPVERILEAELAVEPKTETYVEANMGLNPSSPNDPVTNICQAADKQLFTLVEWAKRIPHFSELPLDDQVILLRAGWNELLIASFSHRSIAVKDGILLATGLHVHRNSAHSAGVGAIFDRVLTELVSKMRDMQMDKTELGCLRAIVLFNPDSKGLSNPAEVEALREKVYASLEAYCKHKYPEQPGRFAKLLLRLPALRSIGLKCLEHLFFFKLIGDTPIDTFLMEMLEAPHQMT

| Compound | Potency [1] | Potency [2] | Potency [3] | Potency [4] | Potency [5] | Potency [6] | Potency [7] | Potency [8] | Potency [9] |
| --- | --- | --- | --- | --- | --- | --- | --- | --- | --- |
| CCOP(=O)(O)C(N)=O | inactive | inactive | inactive | inactive | inactive | inactive | inactive | inactive | – |
| CCNC(=O)NC(=O)/C(C#N)=N/OC | inactive | inactive | inactive | – | inactive | inactive | – | inactive | inactive |
| COc1ccc(C(=O)c2c(C)n(CCN3CCOCC3)c3ccccc23)cc1 | inactive | inactive | inactive | inactive | inactive | inactive | – | inactive | inactive |
| C#CC(O)(C=CCl)CC (centres undefined) | inactive | inactive | inactive | inactive | inactive | inactive | inactive | inactive | inactive |
| CC(C)(C)NCC(O)c1cc(Cl)c(N)c(C(F)(F)F)c1 (centres undefined) | inactive | inactive | inactive | – | inactive | inactive | inactive | inactive | inactive |
| O=C(N/N=C/c1ccc([N+](=O)[O-])o1)c1cc([N+](=O)[O-])cc([N+](=O)[O-])c1O | inactive | inactive | inactive | inactive | inactive | inactive | – | inactive | inactive |
| CCC(C)(C)c1ccc(O)c(C(C)(C)CC)c1 | 12.2 µM (active) and 19.5 µM (active) | – | 60.4 µM (active) | – | 12.2 µM (active) and 13.8 µM (active) | – | – | 12.2 µM (active) and 12.3 µM (active) | 15.3 µM (active) and 21.9 µM (active) |
| COC(=O)C1(O)c2ccccc2-c2ccccc21 | inactive | inactive | inactive | inactive | inactive | inactive | inactive | inactive | inactive |
| O=C(N[C@H]1CN2CCC1CC2)c1ccc2c(c1)OCCO2 | inactive | inactive | inactive | inactive | inactive | inactive | – | inactive | inactive |
| C=CCOCC1CO1 (centres undefined) | inactive | inactive | inactive | – | inactive | inactive | inactive | inactive | inactive |
| CCCCCCCCn1sccc1=O | 19.5 µM (active) and 22.9 µM (active) | – | 24.4 µM (active) and 9.05 µM (active) | 6.13 µM (active) and 9.05 µM (active) | 5.51 µM (active) and 5.13 µM (active) | – | – | 1.95 µM (active) and 2.04 µM (active) | – |
| CC(C)(c1ccccc1)c1cc(-n2nc3ccccc3n2)c(O)c(C(C)(C)c2ccccc2)c1 | inactive | inactive | inactive | inactive | inactive | inactive | – | inactive | inactive |
| N#CC(C#N)=Cc1ccc(O)c(O)c1 | inactive | inactive | inactive | inactive | inactive | inactive | inactive | inactive | inactive |
| N#CC(C#N)=C(C#N)C#N | – | inactive | inactive | – | inactive | inactive | inactive | inactive | – |
| CON(C)C(=O)Nc1ccc(Cl)cc1 | – | inactive | inactive | – | inactive | inactive | inactive | inactive | inactive |
| COC1=CC(=O)O[C@@H](/C=C/c2ccc3c(c2)OCO3)C1 | inactive | inactive | inactive | inactive | inactive | inactive | – | inactive | inactive |
| CC(C)c1ccc(NC(=O)N(C)C)cc1 | inactive | inactive | inactive | inactive | inactive | inactive | inactive | inactive | – |
| O=C(CCl)CCl | inactive | – | 5.45 µM (active) | 14.2 µM (active) and 12.2 µM (active) | inactive | – | – | inactive | 43.6 µM (active) |
| CCCCNC(=O)OCC#CI | inactive | – | 54.2 µM (active) and 17.2 µM (active) | 24.2 µM (active) | 54.7 µM (active) | – | – | – | inactive |
| CCCC[P+](CC)(CCCC)CCCC (tested in a mixture with another compound) | inactive | inactive | inactive | inactive | inactive | inactive | inactive | inactive | inactive |

| Compound | Potency [1] | Potency [2] | Potency [3] | Potency [4] | Potency [5] | Potency [6] | Potency [7] | Potency [8] | Potency [9] |
| --- | --- | --- | --- | --- | --- | --- | --- | --- | --- |
| CCCC[N+](CCCC)(CCCC)CCCC | inactive | inactive | inactive | inactive | inactive | inactive | – | inactive | – |
| ClCc1ccccc1Cl | inactive | inactive | inactive | inactive | inactive | inactive | inactive | inactive | inactive |
| O=CC=O | inactive | inactive | inactive | inactive | inactive | inactive | inactive | inactive | inactive |
| O=[N+]([O-])/C=C/c1ccccc1 | 49.8 µM (active) and inactive | – | 11 µM (active) and 13.7 µM (active) | 5.54 µM (active) and 9.69 µM (active) | inactive | – | – | – | inactive |
| CCCN(CCC)c1c([N+](=O)[O-])cc(C(C)C)cc1[N+](=O)[O-] | inactive | – | inactive | inactive | inactive | inactive | inactive | inactive | inactive |
| O=C(NC(=O)c1cc(F)c(F)cc1Cl)Nc1cc(F)ccc1N1CCC(C(=O)O)CC1 | inactive | inactive | inactive | inactive | inactive | inactive | – | inactive | inactive |
| O=[N+]([O-])c1cc(Cl)c(Cl)cc1Cl | inactive | inactive | inactive | inactive | inactive | inactive | inactive | inactive | – |
| CCCCCl | inactive | inactive | inactive | inactive | inactive | inactive | – | inactive | – |
| C=CCc1ccccc1O | inactive | inactive | inactive | inactive | inactive | inactive | inactive | inactive | inactive |
| CC(O)CN1CCN(CC(=O)[O-])CCN(CC(=O)[O-])CCN(CC(=O)[O-])CC1.[Gd+3] (centres undefined) | inactive | inactive | inactive | – | inactive | inactive | – | inactive | inactive |
| O=C1NC(=O)C(=O)C(=O)N1 | inactive | inactive | inactive | inactive | inactive | inactive | inactive | inactive | inactive |
| CC1(C)CC(=O)CC(C)(C)N1[O] | inactive | inactive | inactive | inactive | inactive | inactive | inactive | inactive | inactive |
| Cc1nc2ccccc2c(=O)n1-c1ccccc1Cl | inactive | inactive | inactive | – | inactive | inactive | – | inactive | – |
| O=C(O)c1ccc(=O)[nH]c1 | inactive | inactive | inactive | – | inactive | inactive | inactive | inactive | – |
| NP(N)(=O)NC(=O)c1ccc(F)cc1 | inactive | inactive | inactive | inactive | inactive | inactive | inactive | inactive | – |
| CCOc1cccc(C2(N3CCN(c4ccccc4)CC3)CCC(C)CC2)c1 (centres undefined) | inactive | inactive | inactive | inactive | inactive | inactive | inactive | inactive | – |
| C=CC(=O)NC(C)(C)CC(C)=O | inactive | inactive | inactive | inactive | inactive | inactive | inactive | inactive | inactive |
| N#CC1(N=NC2(C#N)CCCCC2)CCCCC1 | inactive | inactive | inactive | inactive | inactive | inactive | inactive | inactive | – |
| [Cl-].[Cl-].[Hg+2] | 1.22 µM (active) and 3.47 µM (active) | – | 48.3 µM (active) and 1.09 µM (active) | – | 4.88 µM (active) and 4.36 µM (active) | – | – | 3.08 µM (active) and 3.09 µM (active) | – |
